Measurements reported in PubChem BioAssay AID1159580 (chemical genetic matrix, 2015).
Among all 5,500 compounds or so, about 2,000 (36%) were called active. Roughly 18% stayed inconclusive and do not appear here. Cut-off read from the data, not from the text of the source: active = normalized growth mostly below about 0.91 (no sharp cut-off); inconclusive = no clear call, values can overlap the other calls; inactive = mostly above about 0.92. The list shows a part of the results. Where a SMILES comes first, the peptide text is derived from it. The star is where a group is joined. Cbz = O=C(OCc1ccccc1)*

Experiment: chemical genetic growth profiling, strain panel (AID 1159580);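 note: tested at 20 µM; growth read once vehicle control cultures reached saturation at 30 °C; 1 = growth at the plate median or of vehicle wells; lower values mean less growth of the strain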
Conditions: S. cerevisiae deletion strains, growth OD
[1] = locus YAL040C, strain CLN3, active compounds read low
[2] = locus YCL061C, strain MRC1 (second series), active compounds read low
[3] = locus YDR363W, strain ESC2, active compounds read low
[4] = locus YER002W, strain NOP16, active compounds read low
[5] = locus YNL175C, strain NOP13, active compounds read low
[6] = locus YNL197C, strain WHI3, active compounds read low
[7] = locus YNL224C, strain SQS1, active compounds read low
[8] = locus YNL322C, strain KRE1, active compounds read low
[9] = locus YOR083W, strain WHI5 (second series), active compounds read low

Measured: normalized growth

O=C(NC(Cc1ccccc1)C(=O)CCl)OCc1ccccc1 (stereo not drawn)
inactive: [1] 1.03 | [2] 0.979 | [3] 1.02 | locus YGR078C, strain PAC10, active compounds read low 0.98 | locus YJR075W, strain HOC1, active compounds read low 0.913 | [8] 0.999 | locus YPL241C, strain CIN2, active compounds read low 0.992
active: [4] 0.549 | locus YGR229C, strain SMI1, active compounds read low 0.28 | [5] 0.707 | [6] 0.874 | [7] 0.784 | [9] 0.687

CC(C)[C@H](NC(=O)OCc1ccccc1)C(=O)N[C@H](C=O)Cc1ccccc1 (Cbz-Val-Phe-aldehyde)
inactive: [1] 0.961 | [2] 1 | [3] 1.04 | [4] 0.993 | locus YMR263W, strain SAP30, active compounds read low 0.976 | locus YMR307W, strain GAS1, active compounds read low 1.02 | [5] 0.969 | [6] 0.969 | [7] 0.996 | [8] 1 | [9] 0.997

COC(=O)[C@H](Cc1ccccc1)NC(=O)[C@@H](N)CC(=O)O (H-Asp-Phe-OMe)
inactive: locus YAL021C, strain ccr4, active compounds read low 1.01 | locus YAL026C, strain drs2, active compounds read low 1.01 | locus YAL030W, strain snc1, active compounds read low 1 | locus YBL061C, strain skt5, active compounds read low 1.02 | locus YBR009C, strain hhf1, active compounds read low 1.02 | locus YBR023C, strain chs3, active compounds read low 1.02 | locus YBR171W, strain sec66, active compounds read low 1.02 | locus YBR231C, strain swc5, active compounds read low 1.03 | locus YBR279W, strain paf1, active compounds read low 1.02 | locus YCL011C, strain gbp2, active compounds read low 1.02 | locus YCL016C, strain dcc1, active compounds read low 1.01 | locus YCL061C, strain MRC1, active compounds read low 1.01 | locus YCL069W, strain vba3, active compounds read low 1.02 | locus YCR088W, strain abp1, active compounds read low 1.01 | locus YDL005C, strain med2, active compounds read low 1 | locus YDL040C, strain nat1, active compounds read low 1.01 | locus YDR001C, strain nth1, active compounds read low 1.02 | locus YDR069C, strain doa4, active compounds read low 1.02 | locus YDR137W, strain rgp1, active compounds read low 1.01 | locus YDR159W, strain sac3, active compounds read low 1.02 | locus YDR195W, strain ref2 1.01 | locus YDR297W, strain sur2, active compounds read low 1.02 | locus YDR334W, strain swr1, active compounds read low 1.01 | locus YDR335W, strain msn5, active compounds read low 1.02 | locus YDR392W, strain spt3, active compounds read low 0.958 | locus YEL003W, strain gim4, active compounds read low 1.02 | locus YEL037C, strain rad23, active compounds read low 1.02 | locus YEL061C, strain CIN8 (second series), active compounds read low 1.01 | locus YER015W, strain faa2, active compounds read low 1.01 | locus YER016W, strain bim1, active compounds read low 1.01 | locus YER111C, strain swi4, active compounds read low 1.02 | locus YER155C, strain BEM2 (second series), active compounds read low 1.03 | locus YFR010W, strain ubp6, active compounds read low 1.02 | locus YGL167C, strain pmr1, active compounds read low 1.02 | locus YGL173C, strain kem1, active compounds read low 1.01 | locus YGL227W, strain vid30, active compounds read low 1.02 | locus YGL240W, strain doc1, active compounds read low 1.04 | locus YGL253W, strain hxk2, active compounds read low 1 | locus YHR013C, strain ard1, active compounds read low 1.01 | locus YHR027C, strain rpn1, active compounds read low 1.02 | locus YHR030C, strain SLT2, active compounds read low 1.02 | locus YHR079C, strain IRE1, active compounds read low 1.02 | locus YHR142W, strain chs7, active compounds read low 1.01 | locus YJL092W, strain hpr5, active compounds read low 1.02 | locus YJL095W, strain BCK1 (second series), active compounds read low 1.02 | locus YJL095W, strain BCK1, active compounds read low 0.978 | locus YJL115W, strain asf1, active compounds read low 1.02 | locus YJL129C, strain trk1, active compounds read low 1.01 | locus YJL154C, strain vps35, active compounds read low 1.02 | locus YJL164C, strain tpk1, active compounds read low 0.999 | locus YJL166W, strain qcr8, active compounds read low 1.03 | locus YJR066W, strain TOR1, active compounds read low 0.961 | locus YKL160W, strain elf1, active compounds read low 1.02 | locus YKR026C, strain gcn3, active compounds read low 1.02 | locus YKR091W, strain srl3, active compounds read low 1.02 | locus YLL001W, strain dnm1, active compounds read low 1.01 | locus YLL026W, active compounds read low 1.02 | locus YLL041C, strain sdh2, active compounds read low 1.02 | locus YLR027C, strain aat2, active compounds read low 1.02 | locus YLR113W, strain HOG1, active compounds read low 0.969 | locus YLR221C, strain rsa3, active compounds read low 0.998 | locus YLR258W, strain gsy2, active compounds read low 1.02 | locus YLR262C, strain YPT6 (second series), active compounds read low 1.02 | locus YLR320W, strain mms22, active compounds read low 1.01 | locus YLR342W, strain FKS1, active compounds read low 1.03 | locus YLR357W, strain rsc2, active compounds read low 1.03 | locus YLR370C, strain arc18, active compounds read low 1.01 | locus YLR384C, strain iki3, active compounds read low 1.02 | locus YML120C, strain ndi1, active compounds read low 1.01 | locus YMR058W, strain fet3, active compounds read low 1.02 | locus YMR125W, strain sto1, active compounds read low 1.01 | locus YMR129W, active compounds read low 1.02 | locus YMR205C, strain PFK2, active compounds read low 1.02 | locus YMR231W, strain pep5, active compounds read low 1.03 | locus YNL071W, strain lat1, active compounds read low 1.02 | locus YNL183C, strain NPR1, active compounds read low 0.96 | locus YNL209W, strain ssb2, active compounds read low 1.01 | locus YNL248C, strain rpa49, active compounds read low 1 | locus YNL322C, strain KRE1 (second series), active compounds read low 1.02 | locus YNR049C, strain mso1, active compounds read low 1.02 | locus YOR001W, strain rrp6, active compounds read low 1.01 | locus YOR070C, strain gyp1, active compounds read low 1.01 | locus YOR080W, strain dia2, active compounds read low 1.02 | locus YOR083W, strain WHI5, active compounds read low 1.02 | locus YOR106W, strain vam3, active compounds read low 1.03 | locus YOR231W, strain MKK1, active compounds read low 1.02 | locus YOR265W, strain rbl2, active compounds read low 1.01 | locus YOR270C, strain vph1, active compounds read low 1.05 | locus YOR290C, strain snf2, active compounds read low 0.995 | locus YPL051W, strain arl3, active compounds read low 1.03 | locus YPL078C, strain atp4, active compounds read low 1.02 | locus YPL106C, strain sse1, active compounds read low 1.03 | locus YPL240C, strain hsp82, active compounds read low 1.01 | locus YPL256C, strain CLN2, active compounds read low 1.02
